# Experimental data taken from article PMC5540273 (PLoS ONE, 2017).
# Several values for one entry are separate records, joined by “and”; a condition that tells them apart may be missing. Equal values may be shown once. Read-outs that look alike come from different tables or passages of the source.
# What was measured:
# AKT3 = conditions: concentration: 1 μM, replicates: in singlicate, n = 1
# ALK = conditions: concentration: 1 μM, replicates: in singlicate; n = 1
# AMPK-alpha1 = test system: T1, AMPK-alpha1; conditions: concentration: 1 μM, replicates: in singlicate, n = 1
# T1 construct: gene PRKAA1
# AMPK-alpha2 = test system: T2, AMPK-alpha2; conditions: concentration: 1 μM, replicates: in singlicate; n = 1
# T2 construct: gene PRKAA2
# ANKK1 = conditions: concentration: 1 μM, replicates: in singlicate, n = 1
# ARK5 = test system: T3, ARK5; conditions: concentration: 1 μM, replicates: in singlicate, n = 1
# T3 construct: gene NUAK1
# ASK1 = test system: T4, ASK1; conditions: concentration: 1 μM, replicates: in singlicate, n = 1
# T4 construct: gene MAP3K5
# ASK2 = test system: T5, ASK2; conditions: concentration: 1 μM, replicates: in singlicate, n = 1
# T5 construct: gene MAP3K6
# AURKA = conditions: concentration: 1 μM, replicates: in singlicate, n = 1
# AURKB = conditions: concentration: 1 μM, replicates: in singlicate, n = 1
# AURKC = conditions: concentration: 1 μM, replicates: in singlicate; n = 1
# AXL = conditions: concentration: 1 μM, replicates: in singlicate, n = 1
# BIKE = test system: T6, BIKE; conditions: concentration: 1 μM, replicates: in singlicate, n = 1
# T6 construct: gene BMP2K
# BLK = conditions: concentration: 1 μM, replicates: in singlicate; n = 1
# BMPR1A = conditions: concentration: 1 μM, replicates: in singlicate; n = 1
# BMPR1B = conditions: concentration: 1 μM, replicates: in singlicate, n = 1
# BMPR2 = conditions: concentration: 1 μM, replicates: in singlicate, n = 1
# BMX = conditions: concentration: 1 μM, replicates: in singlicate, n = 1
# BRAF = conditions: concentration: 1 μM, replicates: in singlicate, n = 1
# BRK = test system: T7, BRK; conditions: concentration: 1 μM, replicates: in singlicate, n = 1
# T7 construct: gene PTK6
# 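Also: KINOMEscan kinase panel screen.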
smiles,measurement,setting,value
CN1c2ccc(-c3ccc(C(=O)NCCO)cc3)cc2-c2[nH]ncc2S1(=O)=O,%Inh,AKT3,12%
same,%Inh,ALK,44%
same,%Inh,AMPK-alpha1,16%
same,%Inh,AMPK-alpha2,0%
same,%Inh,ANKK1,0%
same,%Inh,ARK5,0%
same,%Inh,ASK1,34%
same,%Inh,ASK2,3%
same,%Inh,AURKA,0%
same,%Inh,AURKB,37%
same,%Inh,AURKC,9%
same,%Inh,AXL,17%
same,%Inh,BIKE,10%
same,%Inh,BLK,26%
same,%Inh,BMPR1A,19%
same,%Inh,BMPR1B,16%
same,%Inh,BMPR2,0%
same,%Inh,BMX,13%
same,%Inh,BRAF,19%
same,%Inh,BRK,0%
CC(C)(C)c1ccc(-n2cnc3c(N)ncnc32)cc1 [SKF-97263],%Inh,AKT3,0%
same,%Inh,ALK,7%
same,%Inh,AMPK-alpha1,14%
same,%Inh,AMPK-alpha2,21%
same,%Inh,ANKK1,24%
same,%Inh,ARK5,10%
same,%Inh,ASK1,1%
same,%Inh,ASK2,1%
same,%Inh,AURKA,7%
same,%Inh,AURKB,16%
same,%Inh,AURKC,16%
same,%Inh,AXL,15%
same,%Inh,BIKE,19%
same,%Inh,BLK,6%
same,%Inh,BMPR1A,0%
same,%Inh,BMPR1B,5%
same,%Inh,BMPR2,6%
same,%Inh,BMX,16%
same,%Inh,BRAF,0%
same,%Inh,BRK,6%
CC(C)(C)OC(=O)NC1CCCN(c2cc(-c3ccc4c(N)n[nH]c4c3)nc(N)n2)C1 (stereo not drawn) [GSK2286096],%Inh,AKT3,0%
same,%Inh,ALK,36%
same,%Inh,AMPK-alpha1,0%
same,%Inh,AMPK-alpha2,0%
same,%Inh,ANKK1,7%
same,%Inh,ARK5,19%
same,%Inh,ASK1,0%
same,%Inh,ASK2,0%
same,%Inh,AURKA,52%
same,%Inh,AURKB,66%
same,%Inh,AURKC,53%
same,%Inh,AXL,5%
same,%Inh,BIKE,10%
same,%Inh,BLK,0%
same,%Inh,BMPR1A,0%
same,%Inh,BMPR1B,0%
same,%Inh,BMPR2,0%
same,%Inh,BMX,8%
same,%Inh,BRAF,16%
same,%Inh,BRK,13%
COc1ccc(-c2nc3n(c2-c2ccncc2)CCC3)cc1 [SKF-104493],%Inh,AKT3; 1 µM,19% and 0%
same,%Inh,ALK,0%
same,%Inh,AMPK-alpha1; 1 µM,11% and 9%
same,%Inh,AMPK-alpha2,0%
same,%Inh,ANKK1; 1 µM,0% and 16%
same,%Inh,ARK5; 1 µM,0% and 12%
same,%Inh,ASK1; 1 µM,0% and 2%
same,%Inh,ASK2; 1 µM,30% and 6%
same,%Inh,AURKA; 1 µM,16% and 23%
same,%Inh,AURKB; 1 µM,23% and 7%
same,%Inh,AURKC,0%
same,%Inh,AXL; 1 µM,14% and 0%
same,%Inh,BIKE; 1 µM,10% and 0%
same,%Inh,BLK,0%
same,%Inh,BMPR1A,0%
same,%Inh,BMPR1B; 1 µM,0% and 1%
same,%Inh,BMPR2; 1 µM,39% and 2%
same,%Inh,BMX; 1 µM,0% and 11%
same,%Inh,BRAF; 1 µM,23% and 0%
same,%Inh,BRK; 1 µM,2% and 0%
O=c1cc(N2CCOCC2)nc2n(Cc3cccc(Cl)c3)ccn12 [GSK2296823],%Inh,AKT3,0%
same,%Inh,ALK,32%
same,%Inh,AMPK-alpha1,0%
same,%Inh,AMPK-alpha2,0%
same,%Inh,ANKK1,22%
same,%Inh,ARK5,14%
same,%Inh,ASK1,0%
same,%Inh,ASK2,0%
same,%Inh,AURKA,0%
same,%Inh,AURKB,3%
same,%Inh,AURKC,1%
same,%Inh,AXL,0%
same,%Inh,BIKE,20%
same,%Inh,BLK,9%
same,%Inh,BMPR1A,0%
same,%Inh,BMPR1B,0%
same,%Inh,BMPR2,0%
same,%Inh,BMX,20%
same,%Inh,BRAF,10%
same,%Inh,BRK,7%
OCCOCCn1ccc2ncnc(Nc3ccc(Oc4cccc(Cl)c4)c(Cl)c3)c21,%Inh,AKT3,0%
same,%Inh,ALK,0%
same,%Inh,AMPK-alpha1,0%
same,%Inh,AMPK-alpha2,0%
same,%Inh,ANKK1,0%
same,%Inh,ARK5,0%
same,%Inh,ASK1,0%
same,%Inh,ASK2,0%
same,%Inh,AURKA,0%
same,%Inh,AURKB,0%
same,%Inh,AURKC,0%
same,%Inh,AXL,0%
same,%Inh,BIKE,0%
same,%Inh,BLK,3%
same,%Inh,BMPR1A,1%
same,%Inh,BMPR1B,0%
same,%Inh,BMPR2,0%
same,%Inh,BMX,13%
same,%Inh,BRAF,0%
same,%Inh,BRK,0%
CCc1nc(-c2cccc(N(C)S(=O)(=O)c3ccccc3)c2)c(-c2ccnc(Nc3ccc(N4CCN(C(C)=O)CC4)nc3)n2)s1 [GSK1645895],%Inh,AKT3,0%
same,%Inh,ALK,18%
same,%Inh,AMPK-alpha1,0%
same,%Inh,AMPK-alpha2,0%
same,%Inh,ANKK1,26%
same,%Inh,ARK5,16%
same,%Inh,ASK1,12%
same,%Inh,ASK2,0%
same,%Inh,AURKA,19%
same,%Inh,AURKB,10%
same,%Inh,AURKC,0%
same,%Inh,AXL,0%
same,%Inh,BIKE,0%
same,%Inh,BLK,64%
same,%Inh,BMPR1A,0%
same,%Inh,BMPR1B,0%
same,%Inh,BMPR2,0%
same,%Inh,BMX,15%
same,%Inh,BRAF,60%
same,%Inh,BRK,31%
FC(F)(F)c1ccc(-c2nn3ncccc3c2-c2ccnc(Nc3cccc(C(F)(F)F)c3)n2)cc1 [GW828205],%Inh,AKT3,15%
same,%Inh,ALK,0%
same,%Inh,AMPK-alpha1,12%
same,%Inh,AMPK-alpha2,0%
same,%Inh,ANKK1,0%
same,%Inh,ARK5,6%
same,%Inh,ASK1,0%
same,%Inh,ASK2,0%
same,%Inh,AURKA,0%
same,%Inh,AURKB,14%
same,%Inh,AURKC,12%
same,%Inh,AXL,0%
same,%Inh,BIKE,1%
same,%Inh,BLK,1%
same,%Inh,BMPR1A,0%
same,%Inh,BMPR1B,0%
same,%Inh,BMPR2,0%
same,%Inh,BMX,0%
same,%Inh,BRAF,0%
same,%Inh,BRK,0%
Fc1ccc(-c2ncn(CCCNCc3ccccc3)c2-c2ccncc2)cc1,%Inh,AKT3,0%
same,%Inh,ALK,0%
same,%Inh,AMPK-alpha1,22%
same,%Inh,AMPK-alpha2,0%
same,%Inh,ANKK1,0%
same,%Inh,ARK5,0%
same,%Inh,ASK1,11%
same,%Inh,ASK2,1%
same,%Inh,AURKA,19%
same,%Inh,AURKB,8%
same,%Inh,AURKC,0%
same,%Inh,AXL,18%
same,%Inh,BIKE,0%
same,%Inh,BLK,7%
same,%Inh,BMPR1A,13%
same,%Inh,BMPR1B,24%
same,%Inh,BMPR2,16%
same,%Inh,BMX,7%
same,%Inh,BRAF,16%
same,%Inh,BRK,3%
